In the supplement of paper PMC13380429:

System: Vero E6 infected with SARS-CoV-2
Assay: inhibition of SARS-CoV-2 cytopathic effect; higher = more antiviral protection, active = above 15
Conditions: 48 h

Measured: inhibition of SARS-CoV-2 cytopathic effect

O=C(O)c1cccnc1Nc1cccc(C(F)(F)F)c1 [niflumic-acid]
inactive: 1 nM 1.14% | 8.33 nM 2.42% | 100 nM -0.03% | 833.33 nM 1.51% | 10000 nM 1.54%

CS(=O)(=O)Oc1ccc2c(NC(N)=O)c(C(=O)c3ccc(Cl)cc3Cl)oc2c1 [lirimilast]
inactive: 1 nM -4.96% | 8.33 nM -9.08% | 100 nM -8.83% | 833.33 nM -12.5% | 10000 nM -5.64%

N[C@@H](C(=O)N[C@@H]1C(=O)N2C(C(=O)O)=C(Cl)CC[C@H]12)c1ccccc1 [loracarbef]
inactive: 1 nM 7.18% | 8.33 nM 4.02% | 100 nM 2.95% | 833.33 nM 1.17% | 10000 nM 5.45%

CCCCCCCCCC(=O)OC1(c2ccc(Cl)cc2)CCN(CCCC(=O)c2ccc(F)cc2)CC1 [haloperidol-decanoate]
inactive: 1 nM 0.13% | 8.33 nM 0.37% | 100 nM -2.1% | 833.33 nM -0.9% | 10000 nM -1.91%

CC(COc1ccccc1)NC(C)C(O)c1ccc(O)cc1 (stereo not given) [isoxsuprine]
inactive: 1 nM 0.69% | 8.33 nM 2% | 100 nM -0.95% | 833.33 nM 1.95% | 10000 nM -1.14%

CN1C(=O)COc2c(C(=O)NC3CN4CCC3CC4)cc(Cl)cc21 (stereo not given) [azasetron]
inactive: 1 nM 1.97% | 8.33 nM 1.89% | 100 nM 0.9% | 833.33 nM -0.56% | 10000 nM -0.16%

C[C@H](NC(=O)/C(C#N)=C/c1cccc(Br)n1)c1ccccc1
inactive: 1 nM -2.07% | 8.33 nM -1.75% | 100 nM -2.65% | 833.33 nM 5.36% | 10000 nM -4.77%

C1CCC(NC2CCCCC2)CC1 [dicyclohexylamine]
inactive: 1 nM 2.51% | 8.33 nM 6.58% | 100 nM 13.2% | 833.33 nM 0.43% | 10000 nM -2.8%
